Experimental data from PubChem BioAssay (Tox21).
Where “and” joins values, the source holds several entries; their conditions need not be identical. Equal entries are not always repeated. Results filed as inconclusive are left out. Where a call stands in place of a potency, no number is given. Where a structure was tested more than once in an assay, its records may differ in their call. Calls of active or inactive are those of the source. Unless noted, calls follow the shape of the dose curve; as a rule, active = well fitted curve in the direction sought with a large enough effect in the repeat runs; inconclusive = weak or mixed curves; inactive = no such curve, though single readings can be large; an effect the other way counts as inactive or inconclusive.

Key:
[1] = qHTS assay to identify small molecule antagonists of the glucocorticoid receptor (GR) signaling pathway - cell viability counter screen (AID 720693); also: nearly all actives have a fitted effect of over 55% in size; also: potency is read from the fitted curve at half-maximal effect
[2] = qHTS assay for identifying genotoxic compounds that show differential cytotoxicity against isogenic chicken DT40 cell lines with known DNA damage response pathways - wild type cell line (AID 743012); also: nearly all actives have a fitted effect of over 60% in size; also: potency is read from the fitted curve at half-maximal effect
How it was run: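 Endpoint: CellTiter-Glo luminescence, 30 min RT. Cells: wild type DT40, 300/well. Exposure: compounds in DMSO, 40 h, 37 C/5% CO2, after ~0.5 h pre-incubation.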

[3] = qHTS assay for identifying genotoxic compounds that show differential cytotoxicity against isogenic chicken DT40 cell lines with known DNA damage response pathways - Rev3 mutant cell line (AID 743014); also: nearly all actives have a fitted effect of over 55% in size; also: potency is read from the fitted curve at half-maximal effect
[4] = qHTS assay for identifying genotoxic compounds that show differential cytotoxicity against isogenic chicken DT40 cell lines with known DNA damage response pathways - Rad54/Ku70 mutant cell line (AID 743015); also: nearly all actives have a fitted effect of over 60% in size; also: potency is read from the fitted curve at half-maximal effect
[5] = qHTS assay to identify small molecule antagonists of the androgen receptor (AR) signaling pathway - cell viability counter screen (AID 743033; also: nearly all actives have a fitted effect of over 45% in size; also: potency is read from the fitted curve at half-maximal effect)
[6] = qHTS assay to identify small molecule antagonists of the androgen receptor (AR) signaling pathway using the MDA cell line - cell viability counter screen (AID 743041; also: nearly all actives have a fitted effect of over 45% in size; also: potency is read from the fitted curve at half-maximal effect)
How it was run: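 Cytotoxicity counter screen: MDA-kb2 AR-luc cells, compound + R1881, 16 h, 37C, 0% CO2; CellTiter-Fluor added at 15.5 h, fluorescence read after 30 min.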

[7] = qHTS assay to identify small molecule antagonists of the thyroid receptor (TR) signaling pathway - cell viability counter screen (AID 743064); also: nearly all actives have a fitted effect of over 50% in size; also: potency is read from the fitted curve at half-maximal effect
How it was run: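 Counter screen for cytotoxicity: compound plus T3 (1 nM final) on GH3.TRE-Luc cells, 23.5 h at 37 °C, then fluorescence viability readout with CellTiter-Fluor.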

[8] = qHTS assay to identify small molecule antagonists of the thyroid receptor (TR) signaling pathway (AID 743065); also: nearly all actives have a fitted effect of over 55% in size; also: potency is read from the fitted curve at half-maximal effect
How it was run: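 GH3.TRE-Luc rat pituitary cells (two TREs driving luciferase) were dosed with compound, then stimulated with 1 nM T3 (final) for 23.5 h at 37 C. ONE-Glo luminescence was the read-out, with CellTiter-Fluor fluorescence as the cytotoxicity counter-screen.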

[9] = test system: thyroid hormone receptor (rat, GH3 cells); test: qHTS assay to identify small molecule agonists of the thyroid receptor (TR) signaling pathway (AID 743066; calls by dose curve)
[10] = molecular target: Estrogen receptor (Homo sapiens) (UniProt P03372); test: qHTS assay to identify small molecule antagonists of the estrogen receptor alpha (ER-alpha) signaling pathway (AID 743069; active = well fitted curve in the direction sought with a large enough effect in the signal ratio in the repeat runs, not every such curve was filed as active; the % refers to the signal ratio)
How it was run: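 Beta-lactamase FRET fluorescence is read after 2 hr at room temperature with LiveBLAzer B/G substrate. Before that, ER-alpha-bla HEK293 cells sit 4 hr after plating, then receive compound plus 17beta-estradiol and incubate 18 hr at 37C.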

[11] = qHTS assay to identify small molecule antagonists of the estrogen receptor alpha (ER-alpha) signaling pathway - cell viability counter screen (AID 743074; calls by dose curve;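 also: HEK293 cells carrying ER-alpha-UAS-bla reporter stimulated with 17beta-estradiol; nearly all actives have a fitted effect of over 45% in size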; also: potency is read from the fitted curve at half-maximal effect)
[12] = molecular target: Estrogen receptor (Homo sapiens) (UniProt P03372); test: qHTS assay to identify small molecule agonists of the estrogen receptor alpha (ER-alpha) signaling pathway (AID 743075; calls by dose curve;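 also: HEK293 GripTite cells with ER-alpha and UAS-driven beta-lactamase reporter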)
[13] = molecular target: Estrogen receptor (Homo sapiens) (UniProt P03372); test: qHTS assay to identify small molecule agonists of the estrogen receptor alpha (ER-alpha) signaling pathway using the BG1 cell line (AID 743079); settings: BG1Luc4E2 cells, ERE-luciferase agonist, 22 h; activation: at 70.3 µM (top of the series) unless noted; also: nearly all actives have a fitted effect of over 20% in size
[14] = qHTS assay to identify small molecule antagonists of the estrogen receptor alpha (ER-alpha) signaling pathway using the BG1 cell line (AID 743080; calls by dose curve;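 also: BG1 cells stimulated with 17beta-estradiol alongside compound; nearly all actives have a fitted effect of over 25% in size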)
How it was run: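 Seeding, 24 h rest, compound transfer from DMSO, 17beta-estradiol addition, 21.5 h incubation, CellTiter-Fluor (30 min, 37 C), then ONE-Glo (30 min, room temperature): this sequence was run on BG1-Luc-4E2 reporter cells.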

[15] = qHTS assay to identify small molecule antagonists of the estrogen receptor alpha (ER-alpha) signaling pathway using the BG1 cell line - cell viability counter screen (AID 743081);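 also: compound given together with 17beta-estradiol as the ER stimulus; nearly all actives have a fitted effect of over 45% in size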; also: potency is read from the fitted curve at half-maximal effect
Aromatase (Homo sapiens) = Aromatase (Homo sapiens) (UniProt P11511); test: qHTS assay to identify aromatase inhibitors (AID 743083); also: nearly all actives have a fitted effect of over 55% in size; also: potency is read from the fitted curve at half-maximal effect
[16] = molecular target: Androgen receptor (Homo sapiens) (UniProt P10275); test: qHTS assay to identify small molecule antagonists of the androgen receptor (AR) signaling pathway (AID 743035; active = well fitted inhibition curve with a large enough effect in the signal ratio in the repeat runs, not every such curve was filed as active; the % refers to the signal ratio; also: potency is read from the fitted curve at half-maximal effect)
How it was run: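 R1881 agonist challenge of a HEK293 UAS-beta-lactamase AR reporter line in the presence of compound (16 h, 37C); signal taken as FRET fluorescence after 2 h with LiveBLAzer B/G substrate at room temperature.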

[17] = molecular target: Androgen receptor (Homo sapiens) (UniProt P10275); test: qHTS assay to identify small molecule agonists of the androgen receptor (AR) signaling pathway (AID 743036; active = well fitted activation curve with a large enough effect in the signal ratio in the repeat runs, with a control signal flat, not every such curve was filed as active; the % refers to the signal ratio)
How it was run: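 In this Tox21 qHTS, 2,000 HEK293 AR-bla cells per well were incubated with compounds for 16 h at 37C and 5% CO2. Fluorescence intensity was recorded 2 h after adding LiveBLAzer B/G FRET substrate at room temperature.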

[18] = molecular target: Androgen receptor (Homo sapiens) (UniProt P10275); test: qHTS assay to identify small molecule agonists of the androgen receptor (AR) signaling pathway using the MDA cell line (AID 743040; also: potency is read from the fitted curve at half-maximal effect; as to all read-outs here: nearly all actives have a fitted effect of over 20% in size); settings: MDA-kb2 AR-luc cells, MMTV luciferase, 16 h; for activity change: stronger effect = higher value
How it was run: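 Luciferase read-out, ONE-Glo, 30 min RT. Cells: MDA-kb2 AR-luc, MMTV promoter with AR and GR response elements. Compound exposure 16 h, 37C, 0% CO2, after 5 h pre-incubation. qHTS agonist mode.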

[19] = molecular target: Androgen receptor (Homo sapiens) (UniProt P10275); test: qHTS assay to identify small molecule antagonists of the androgen receptor (AR) signaling pathway using the MDA cell line (AID 743042; also: nearly all actives have a fitted effect of over 55% in size; also: potency is read from the fitted curve at half-maximal effect)
How it was run: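 MDA-kb2 breast carcinoma cells carrying MMTV-luciferase (AR/GR responsive) were co-treated with compounds and the agonist R1881 for 16 h at 37C. Inhibition read as ONE-Glo luminescence; CellTiter-Fluor fluorescence measured in parallel for cytotoxicity.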

Sequence of Androgen receptor (Homo sapiens) (P10275 whole entry, looked up): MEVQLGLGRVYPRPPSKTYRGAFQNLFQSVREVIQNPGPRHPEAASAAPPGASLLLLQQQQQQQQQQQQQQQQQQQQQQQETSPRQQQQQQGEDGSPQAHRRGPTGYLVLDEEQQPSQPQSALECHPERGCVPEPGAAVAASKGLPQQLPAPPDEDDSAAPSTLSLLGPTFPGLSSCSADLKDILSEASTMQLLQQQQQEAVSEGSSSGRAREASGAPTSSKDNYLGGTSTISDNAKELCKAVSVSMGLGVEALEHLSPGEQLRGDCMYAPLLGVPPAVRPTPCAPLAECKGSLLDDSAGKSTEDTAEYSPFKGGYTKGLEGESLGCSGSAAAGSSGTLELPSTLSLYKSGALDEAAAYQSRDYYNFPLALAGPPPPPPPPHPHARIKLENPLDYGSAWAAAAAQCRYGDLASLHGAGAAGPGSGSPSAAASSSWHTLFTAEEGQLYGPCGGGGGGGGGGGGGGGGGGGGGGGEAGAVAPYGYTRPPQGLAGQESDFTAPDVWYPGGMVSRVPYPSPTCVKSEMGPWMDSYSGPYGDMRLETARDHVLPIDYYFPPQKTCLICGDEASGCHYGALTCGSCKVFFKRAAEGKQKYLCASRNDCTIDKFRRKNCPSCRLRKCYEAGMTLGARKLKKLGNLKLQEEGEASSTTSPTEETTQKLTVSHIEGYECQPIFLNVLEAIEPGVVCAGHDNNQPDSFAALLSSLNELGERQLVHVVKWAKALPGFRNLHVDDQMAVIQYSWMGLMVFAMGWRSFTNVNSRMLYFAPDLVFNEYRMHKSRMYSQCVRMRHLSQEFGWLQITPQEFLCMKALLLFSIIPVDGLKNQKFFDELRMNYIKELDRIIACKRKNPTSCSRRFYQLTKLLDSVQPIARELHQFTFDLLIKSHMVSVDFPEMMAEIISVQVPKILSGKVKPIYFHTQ
Sequence of Aromatase (Homo sapiens) (P11511 whole entry, looked up): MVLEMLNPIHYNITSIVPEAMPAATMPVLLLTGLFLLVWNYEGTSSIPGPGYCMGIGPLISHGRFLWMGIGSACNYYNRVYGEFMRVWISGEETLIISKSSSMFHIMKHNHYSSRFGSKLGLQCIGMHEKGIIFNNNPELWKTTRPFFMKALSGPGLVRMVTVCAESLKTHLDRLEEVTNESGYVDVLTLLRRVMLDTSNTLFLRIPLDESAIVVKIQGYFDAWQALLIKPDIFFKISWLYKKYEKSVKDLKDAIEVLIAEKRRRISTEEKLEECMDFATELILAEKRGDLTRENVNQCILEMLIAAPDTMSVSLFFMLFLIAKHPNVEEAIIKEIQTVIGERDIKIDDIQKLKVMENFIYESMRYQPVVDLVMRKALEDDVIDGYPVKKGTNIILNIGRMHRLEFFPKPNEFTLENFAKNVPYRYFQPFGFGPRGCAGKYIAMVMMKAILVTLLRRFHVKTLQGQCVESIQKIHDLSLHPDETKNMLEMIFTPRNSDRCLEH
Sequence of Estrogen receptor (Homo sapiens) (P03372 whole entry, looked up): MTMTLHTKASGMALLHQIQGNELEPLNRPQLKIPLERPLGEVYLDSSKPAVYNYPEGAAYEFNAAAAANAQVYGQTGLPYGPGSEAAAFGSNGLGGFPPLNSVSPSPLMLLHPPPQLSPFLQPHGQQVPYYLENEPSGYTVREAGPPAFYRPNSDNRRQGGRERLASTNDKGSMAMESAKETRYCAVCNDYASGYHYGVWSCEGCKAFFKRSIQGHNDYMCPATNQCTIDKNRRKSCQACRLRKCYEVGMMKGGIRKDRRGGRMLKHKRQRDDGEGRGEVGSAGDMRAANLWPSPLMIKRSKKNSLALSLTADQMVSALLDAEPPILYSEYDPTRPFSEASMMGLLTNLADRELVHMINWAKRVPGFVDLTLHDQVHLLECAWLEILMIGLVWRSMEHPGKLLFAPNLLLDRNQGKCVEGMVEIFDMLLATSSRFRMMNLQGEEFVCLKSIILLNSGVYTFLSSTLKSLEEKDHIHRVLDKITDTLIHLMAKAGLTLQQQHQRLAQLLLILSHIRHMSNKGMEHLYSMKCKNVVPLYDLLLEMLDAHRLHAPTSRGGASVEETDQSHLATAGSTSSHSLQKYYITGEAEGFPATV

ClC(Cl)=C(Cl)C(Cl)=C(Cl)Cl
Potency [1]: inactive
Potency [2]: inactive
Potency [3]: inactive
Potency [4]: inactive
Potency [5]: inactive
Potency [6]: inactive
Potency [7]: inactive
Potency [8]: inactive
Potency [9]: inactive
Potency [10]: inactive
Potency [11]: inactive
Potency [12]: inactive
Potency [13]: inactive
Potency [14]: inactive
Potency [15]: inactive
Potency (Aromatase (Homo sapiens)): inactive

CC(C)=CC1C(C(=O)OCc2cccc(Oc3ccccc3)c2)C1(C)C (configuration not stated)
Potency [1]: inactive
Potency [2]: inactive
Potency [3]: inactive
Potency [4]: inactive
Potency [5]: inactive
Potency [6]: inactive
Potency [7]: inactive
Potency [8]: inactive
Potency [9]: inactive
Potency [10]: inactive
Potency [11]: inactive
Potency [12]: inactive
Potency [13]: inactive
Potency [14]: inactive
Potency [15]: inactive
Potency (Aromatase (Homo sapiens)): inactive

S=c1[nH]c2ccccc2[nH]1
Potency [1]: inactive
Potency [2]: inactive
Potency [3]: inactive
Potency [4]: inactive
Potency [5]: inactive
Potency [16]: inactive
Potency [17]: inactive
Potency [18]: 3.86 µM (active)
activity change ([18]; at 70.3 µM (top of the series)): -1.99% (inactive)
Potency [6]: inactive
Potency [19]: inactive
Potency [7]: inactive
Potency [8]: inactive
Potency [9]: inactive
Potency [11]: inactive
Potency [15]: inactive
Potency (Aromatase (Homo sapiens)): inactive

CCOC(=O)c1ccccc1N
Potency [1]: inactive
Potency [2]: inactive
Potency [3]: inactive
Potency [4]: inactive
Potency [5]: inactive
Potency [6]: inactive
Potency [7]: inactive
Potency [8]: inactive
Potency [9]: inactive
Potency [10]: inactive
Potency [11]: inactive
Potency [12]: inactive
Potency [13]: inactive
Potency [14]: inactive
Potency [15]: inactive
Potency (Aromatase (Homo sapiens)): inactive

O=[N+]([O-])/N=C1\NCCN1Cc1ccc(Cl)nc1
Potency [1]: inactive
Potency [2]: inactive
Potency [3]: inactive and 8.41 µM (active)
Potency [4]: inactive and 5.31 µM (active)
Potency [5]: inactive
Potency [16]: inactive
Potency [17]: inactive
activity change ([18]; at 70.3 µM (top of the series)): 0.161% (inactive) and 4.01% (inactive) and 0.695% (inactive)
Potency [6]: inactive
Potency [19]: inactive
Potency [7]: inactive
Potency [8]: inactive
Potency [9]: inactive
Potency [10]: inactive
Potency [11]: inactive
Potency [12]: inactive
Potency [13]: inactive
Potency [14]: inactive
Potency [15]: inactive
Potency (Aromatase (Homo sapiens)): inactive

O=[N+]([O-])c1ccc(Cl)c([N+](=O)[O-])c1
Potency [1]: 19.8 µM (active)
Potency [2]: 2.77 µM (active) and 1.72 µM (active)
Potency [3]: 1.75 µM (active) and 2.17 µM (active)
Potency [4]: 1.24 µM (active) and 1.93 µM (active)
Potency [5]: 11.1 µM (active) and 17.4 µM (active)
Potency [16]: 9.92 µM (active) and 19.5 µM (active)
activity change ([18]; at 70.3 µM (top of the series)): -11.5% (inactive)
activity change ([18]; at 95 µM (top of the series)): -10.5% (inactive)
Potency [6]: 15.6 µM (active) and 13.7 µM (active)
Potency [19]: 8.77 µM (active) and 8.63 µM (active)
Potency [7]: 15.6 µM (active) and 6.11 µM (active)
Potency [8]: 4.39 µM (active) and 4.86 µM (active)
Potency [9]: inactive
Potency [11]: 49.7 µM (active) and 24.5 µM (active)
Potency [12]: inactive
Potency [15]: 62.1 µM (active) and 61.1 µM (active)
Potency (Aromatase (Homo sapiens)): 6.21 µM (active) and 8.63 µM (active)
